# The panel holds about 83,000 compounds, 20% with a hit somewhere; the sample as a whole holds those more often.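 How to read the values: 0–100, growth inhibition (40 = 60% inhibited); 0, no net growth; -100 to 0, cell death (-40 = 40% of starting cells died; -100 = all dead).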 Unmarked numbers belong to inactive results. The source made the active and inactive calls. How the source made its calls: active means growth percent below 10; inactive means the rest.
# Key:
# Experiment in all cases: NCI-60 one-dose screen, 48 h (100 = growth as untreated, 0 = no growth, -100 = all killed)
# Conditions in all cases: 10 µM unless noted
# [1] = tested on: SK-MEL-2 melanoma
# [2] = tested on: EKVX NSCLC
# [3] = tested on: SN12C renal
# [4] = tested on: UO-31 renal
# [5] = tested on: TK-10 renal
# [6] = tested on: ACHN renal
# [7] = tested on: CAKI-1 renal
# [8] = tested on: A498 renal
# [9] = tested on: CCRF-CEM leukemia
SMILES,growth [1],growth [2],growth [3],growth [4],growth [5],growth [6],growth [7],growth [8],growth [9]
O=C1NN(C(=O)c2ccc(O)cc2)C(c2ccccc2)=N/C1=C\c1cn(-c2ccccc2)nc1-c1ccccc1,100%,102%,89.2%,78.6%,84.7%,88.4%,98.6%,88.8%,89.7%
COC(=O)c1ccc(CSc2nnc(-c3ccncc3)o2)cc1,102%,101%,96.2%,79.7%,116%,100%,90.3%,120%,99.3%
COc1ccc(/C=C2\COc3ccc(O)cc3C2=O)c(OC)c1,55.9%,70.5%,52.7%,74.9%,91.9%,85.2%,59.3%,92.4%,4.96% (active)
Cc1nn(-c2ccccc2)c2c1C(c1ccc([N+](=O)[O-])cc1)C(C#N)=C(N)O2 (configuration not stated),123%,115%,101%,70.4%,141%,108%,115%,111%,90.3%
C#C[C@]1(O)CC[C@H]2[C@@H]3CC=C4c5sc(N=C(N)N)nc5CC[C@]4(C)[C@H]3CC[C@@]21C,-13.4% (active),12.7%,-56% (active),-77.7% (active),13.4%,-6.84% (active),-19.9% (active),-90.8% (active),4.5% (active)
C=C1c2c(C)nn(-c3ccc(S(N)(=O)=O)cc3)c2N(C)C23CC1C1(C)c4c(C)nn(-c5ccc(S(N)(=O)=O)cc5)c4N(C)C(C)(CC12)C3 (configuration not stated),44.7%,29.6%,32.4%,25.5%,46.6%,14.1%,40.7%,75.3%,18.7%
COc1ccc(Oc2nc(Nc3ccc(N4CCCCC4)nc3)ncc2NC(=O)c2cc(OC)cc(OC)c2)cc1,41.2%,40.8%,53.2%,33.3%,75.5%,28.8%,41.8%,39.1%,20%
Cc1nc(Nc2ccc(NC(=S)Nc3ccccc3)cc2)c2ccccc2n1,111%,95.6%,101%,85.7%,131%,102%,91.3%,100%,93.1%
Cc1ccc(C)c2c1C(=O)OC2=O,84.6%,105%,97.9%,79.1%,102%,98.8%,99.4%,101%,102%
O=C(NCc1cccnc1)c1cc(-c2csc3c(=O)cc(N4CCOCC4)oc23)cc2c1OCCO2,51.1%,62.5%,41.7%,30.3%,14.1%,34.5%,31.1%,39.9%,39.6%
COC(=O)c1ccc2oc(NC(=O)c3ccc(N4CCOCC4)c([N+](=O)[O-])c3)nc2c1,99.5%,96.6%,87.3%,75.4%,115%,94.1%,85.9%,98.5%,90.3%
C=C(CNCCc1ccc(O)cc1)[C@@H]1CC[C@]2(COC3CCCCO3)CC[C@]3(C)[C@H](CC[C@@H]4[C@@]5(C)CCC(N)C(C)(C)[C@@H]5CC[C@]43C)[C@@H]12 (some centres not stated),-82.9% (active),-74.6% (active),-85.2% (active),-96.8% (active),-90.7% (active),-99% (active),-91.8% (active),-98.7% (active),-64.1% (active)
COc1ccc(-n2ncn(CCCCCCn3cnn(-c4ccc(OC)cc4)c3=O)c2=O)cc1,89.5%,85.8%,90.6%,72.5%,118%,87.5%,87.4%,101%,87.8%
CN(C)c1cnccn1,85.4%,104%,88.6%,84.2%,145%,87.1%,95.6%,95.7%,60.6%
Clc1ccc2c(NCCCN3CCN(c4nc(-n5ccnc5)nc5ccccc45)CC3)ccnc2c1,97.7%,86%,84.1%,43.5%,122%,110%,86.3%,85.1%,6.59% (active)
Cc1ccc(NC(=O)C(Cl)Cl)cc1,83.6%,109%,98.9%,83%,94.3%,100%,103%,80.9%,100%
C=C1c2c(C)nn(-c3ccc(O)cc3)c2N(C)C23C[C@@H]1C1(C)c4c(C)nn(-c5ccc(O)cc5)c4N(C)C(C)(C[C@H]12)C3 (some centres not stated),44.3%,26.1%,30%,22.4%,57.3%,24.6%,27.2%,34.8%,4.13% (active)
CCCn1nc(-c2ccccc2)c2c(-c3ccccc3)onc2c1=O,57.8%,78.9%,82.1%,68.8%,106%,94.1%,85.9%,68.9%,68.7%
Clc1cnc(Nc2ccc(OCCN3CCCC3)cc2)nc1NCc1ccco1,-10.3% (active),25.2%,5.92% (active),-3.47% (active),9.62% (active),-10.2% (active),10%,17.6%,7.04% (active)
CCOC(=O)c1nnn(C(Cc2ccccc2Cl)C(=O)OCC)c1C (configuration not stated),107%,106%,104%,89.7%,96.6%,104%,90.8%,103%,88.5%
Cc1cc(Cl)nc(N(CCCNc2ccnc3cc(Cl)ccc23)Cc2ccccn2)n1,64.2%,64.7%,52.6%,27.2%,66.1%,54.2%,48.5%,30.4%,36.1%
C/C(Cc1ccc(Cl)cc1)=C(/c1ccc(Cl)cc1)c1ccc(OCCN(C)C)cc1,109%,81.8%,47.9%,65%,82.9%,82.8%,54.6%,80.8%,39.5%
COc1ccc(/C=N/NC(=O)Cn2c(-c3ccc(S(C)(=O)=O)cc3)nc3cc(Cl)ccc32)cc1,21.2%,25.3%,27.3%,43.2%,36.8%,30.3%,42%,21.4%,1.56% (active)
COc1cccc(-c2nc3sccn3c2-c2ccnc(NCCNS(=O)(=O)c3c(Cl)cccc3Cl)c2)c1,74.6%,55.6%,60.5%,24.1%,68.5%,44%,36.3%,48.6%,31.1%
COc1ccc(Oc2nc(Nc3ccc(N4CCOCC4)nc3)ncc2NC(=O)c2cc(OC)cc(OC)c2)cc1,47.6%,89.3%,93.7%,56.3%,83.4%,75.1%,67.3%,53.7%,64.2%
CCCCOc1ccc(NC(=O)n2nc(N=NN(C)C)c3ccc(Cl)cc32)cc1,97.6%,102%,93.5%,65.7%,126%,93.8%,90.7%,100%,88.9%
Cc1cc(N2CCCCC2)nc(N(CCNc2ccnc3cc(Cl)ccc23)Cc2ccccn2)n1,79.9%,53.7%,62.3%,23.7%,83.8%,62%,54.1%,37.7%,31.8%
COc1ccc(/C=C(\C#N)n2nnc3cc(F)c(F)cc32)c(OC)c1OC,79%,72.8%,67%,52.4%,126%,66.2%,87.7%,91%,23.4%

# From PubChem BioAssay (NCI)
